M1 agonist = activates the M1 muscarinic receptor. CHO-M1 cells, Fluo-4 calcium fluorescence, agonist mode; hits give high values. B-score at 10 µM. 64,000 tested, 3% active;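 active = fluorescence rise, raw or as B-score row- and column-corrected plate score, outside the 99.7% band of its plate's samples, either direction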
D1 mod = allosteric modulators of human D1 dopamine receptor | P21728 | HEK293 D1, CRE-luciferase, dopamine EC30 potentiation; actives deviate in either direction | B-score at 10 µM | 58,000 tested, 5.9% active;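 active = luminescence count or its row- and column-corrected plate score outside the 99.7% band of the plate's sample wells, on either side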
Htt clearance = compounds clearing mutant huntingtin protein; 47,000 tested, 0.42% active; HeLa Exon1htt(103Q)mCFP, aggregate imaging; zero = plate's median compound well; inhibition, % at 1.5 µM;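 active = inhibition of aggregate fluorescence above about 70%, also judged a hit by eye on the cell image, limit read from the data, passing the limit was not always enough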;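 note: cells exposed to compound for three days before fixation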
M1 antagonist = M1 muscarinic receptor (rat) antagonism | P08482 | CHO-M1 cells, Fluo-4 calcium, ACh EC80 antagonist mode; hits give low values | B-score at 10 µM | 64,000 tested, 3.4% active | AID 628;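 active = calcium fluorescence response, raw or row-and-column corrected B-score, differing from the plate sample mean either way at a set confidence level, mostly lower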
Target sequence (P08482 whole entry, looked up): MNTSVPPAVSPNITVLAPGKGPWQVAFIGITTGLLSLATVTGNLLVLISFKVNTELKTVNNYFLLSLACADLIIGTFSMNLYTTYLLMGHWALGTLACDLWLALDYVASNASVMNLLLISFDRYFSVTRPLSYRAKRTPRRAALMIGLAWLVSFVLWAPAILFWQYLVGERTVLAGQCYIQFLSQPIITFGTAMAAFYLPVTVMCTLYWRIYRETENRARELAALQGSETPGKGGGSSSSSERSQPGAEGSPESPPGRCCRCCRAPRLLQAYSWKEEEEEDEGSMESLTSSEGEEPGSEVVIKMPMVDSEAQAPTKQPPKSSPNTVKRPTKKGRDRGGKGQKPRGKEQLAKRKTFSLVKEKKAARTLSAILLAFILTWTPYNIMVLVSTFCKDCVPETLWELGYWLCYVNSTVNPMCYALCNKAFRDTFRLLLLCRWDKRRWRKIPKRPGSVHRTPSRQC
M1 antag conf = M1 muscarinic receptor (rat) antagonism, confirmed. CHO-M1 cells, Fluo-4 calcium, ACh EC80 antagonism; hits give low values. shares compounds with M1 antagonist. AID 677. calcium response (max-min fluorescence) at 10 µM. 1,700 tested, 43% active;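 active = calcium response below the same-plate mean of wells given acetylcholine alone at its 80%-effect dose, minus 3 SD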
mGluR4 antag = selectivity test for M1 antagonists: human mGluR4 receptor | AID 678 | CHO-mGluR4 calcium flux, Fluo-4 fluorescence, glutamate EC80; hits give low values | fluorescence response (max-min) at 10 µM | 1,700 tested, 0.9% active | shares compounds with M1 antagonist;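 active = fluorescence response below the plate's average for near-maximal glutamate wells, less 3 SD of those wells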;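 note: raw unnormalized fluorescence span taken in the window right after glutamate addition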
D1 PAM confirm = D1 receptor (human) allosteric modulation, confirmed; shares compounds with D1 mod; luminescence at 10 µM; AID 642; HEK293 D1 CRE-luciferase, dopamine EC30 potentiation; hits give high values; 2,200 tested, 88% active;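 active = luminescence in either of two replicates above the same-plate mean plus 3 SD of the low-dose dopamine control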
D1 ag no DA = secondary test of D1 modulators: activity without dopamine; shares compounds with D1 mod; HEK293 D1 CRE-luciferase, luminescence, no dopamine; hits give high values; luminescence at 10 µM; 1,900 tested, 0.8% active; AID 646; in the data active = luminescence above about 3900
Isoprot counter = counter-screen for D1 modulators: isoproterenol response in HEK293 cells; 2,200 tested, 63% active; shares compounds with D1 mod; HEK293 D1 CRE-luciferase, isoproterenol EC30 counter-screen; hits give high values; luminescence at 10 µM;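 active = luminescence in either replicate above plate mean of wells with a partly effective reference agonist dose plus 3 SD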;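 note: isoproterenol raises cAMP through native beta-adrenoceptor Gs so signal bypasses D1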
Each line names hits and unclear results; the compound was inactive in the other large screens (follow-up assays come after a bar, where shown). Shown are actives, neighbours in structure and some others; about 9.1% of the full set was active somewhere.

Cc1nc2c(-c3ccc(F)cc3)c(C)nn2c(C)c1CCC(=O)N1CCC2(CC1)OCCO2	D1 mod 6.14 (no result: Htt clearance) | D1 PAM confirm 7792 | D1 ag no DA inactive | Isoprot counter 3452
O=c1c2ccccc2[se]n1-c1ccccc1	none (no result: Htt clearance)
CCC(=O)c1c(O)n(C2CCCCCC2)c(=O)[nH]c1=O	none (no result: Htt clearance)
CCOC(=O)c1cc2c(cn1)[nH]c1ccccc12	D1 mod 16.4 (no result: Htt clearance) | D1 PAM confirm 15472 | D1 ag no DA inactive | Isoprot counter 3188
COC(=O)c1c(N)n(Cc2ccc(OC)cc2)c2nc3ccccc3nc12	D1 mod 6.99 (no result: Htt clearance) | D1 PAM confirm 8940 | D1 ag no DA inactive | Isoprot counter 3196
CCOC(=O)c1c(C)n(CCN2CCN(C)CC2)c2ccc(OC)cc12	none (no result: D1 mod, Htt clearance)
Cc1ccc(Cc2c(C)nc3nc(SCC(=O)N4CCC5(CC4)OCCO5)nn3c2C)cc1	none (no result: M1 agonist, D1 mod, M1 antagonist)
Nc1ccccc1C(=O)c1ccccc1	none (no result: Htt clearance)
O=c1[nH]c(=O)n(CCc2ccc(F)cc2)c(O)c1C=NCCCN1CCOCC1	D1 mod 12.2 | D1 PAM confirm inactive | D1 ag no DA inactive | Isoprot counter inactive
CCC(=NCc1ccco1)c1c(O)n(C2CCCCC2)c(=O)[nH]c1=O	D1 mod 13.8 (no result: Htt clearance) | D1 PAM confirm 16640 | D1 ag no DA inactive | Isoprot counter 4524
CCOc1ccccc1-n1c(O)c(C=NCCCN(CC)CC)c(=O)[nH]c1=O	none
Cn1c(O)c(C(=N)COc2cccc(Cl)c2)c(=O)n(C)c1=O	none (no result: M1 agonist, D1 mod, M1 antagonist)
CCCN(CC#CCO)CCC	none
CC(Cc1ccccc1)[n+]1cc(/N=C(\[O-])N(C)C)on1 (stereo not drawn)	none (no result: Htt clearance)
CC(c1ccccc1)n1cncc1C(=O)O (stereo not drawn)	none (no result: M1 agonist, D1 mod, M1 antagonist)
CCN1CCN(C(=O)COc2ccc3c(c2)C(=O)CC2(CCN(C(C)=O)CC2)O3)CC1	none (no result: M1 agonist, D1 mod, M1 antagonist)
CC(=NCc1cccnc1)c1c(O)n(-c2ccc(C)cc2)c(=O)[nH]c1=O	none
Nc1ccccc1C(=O)OC1CSC1	M1 antagonist -6.21 | M1 antag conf inactive | mGluR4 antag inactive
CCOc1ccc(-n2c(CC)nc3ccccc3c2=O)cc1	none (no result: Htt clearance)
O[C@H]1C2CCC1C(N1CCCCC1)CC2 (stereo partly drawn)	none (no result: Htt clearance)
CCOC(=O)N1CCN(C(C)C(=O)c2c[nH]c3ccccc23)CC1 (stereo not drawn)	none
CC(=NCc1ccco1)c1c(O)n(Cc2ccccc2)c(=O)[nH]c1=O	D1 mod 4.47 (no result: Htt clearance) | D1 PAM confirm 10196 | D1 ag no DA inactive | Isoprot counter 2956
Cc1nc2cc(-c3ccccc3)nn2c(C)c1CCC(=O)N1CCC2(CC1)OCCO2	none (no result: Htt clearance)
CCC(=NCCCN(CC)CC)c1c(O)n(C2CCCCC2)c(=O)[nH]c1=O	none (no result: Htt clearance)
CC(=NCCN1CCCCC1)c1c(O)n(Cc2ccccc2)c(=O)[nH]c1=O	M1 antagonist -2.41 | M1 antag conf inactive | mGluR4 antag inactive
CCC(=NCc1cccnc1)c1c(O)n(C2CCCCC2)c(=O)[nH]c1=O	D1 mod 14.5 | D1 PAM confirm 9572 | D1 ag no DA inactive | Isoprot counter 4052
CCCCc1nc2ccccc2c(=O)n1-c1ccc(O)cc1	D1 mod 3.69 | D1 PAM confirm 8012 | D1 ag no DA inactive | Isoprot counter 3840
Cc1nc2ncnn2c(C)c1CCC(=O)N1CCC2(CC1)OCCO2	D1 mod 2.8 | D1 PAM confirm inactive | D1 ag no DA inactive | Isoprot counter inactive
Cc1nn(Cc2ccccc2)c(C)c1C(=O)OCC(=O)Nc1ccccc1SCC#N	D1 mod 4.23 | D1 PAM confirm 8752 | Isoprot counter 3224
COCCOC(=O)c1c(N)n(Cc2ccc(OC)cc2)c2nc3ccccc3nc12	D1 mod 6.33 (no result: Htt clearance) | D1 PAM confirm 12708 | D1 ag no DA inactive | Isoprot counter 3028
Cc1[nH]c2c(C(F)(F)F)cccc2c1CCN	D1 mod 7.8 (no result: Htt clearance) | D1 PAM confirm inactive | Isoprot counter inactive
CC(=NCc1cccnc1)c1c(O)n(C2CCCCC2)c(=O)[nH]c1=O	D1 mod 5.96 | D1 PAM confirm 9208 | D1 ag no DA inactive | Isoprot counter 3100
Cn1c(O)c(C(=O)c2ccccc2)c(=O)n(C)c1=O	D1 mod 8.43 | D1 PAM confirm inactive | D1 ag no DA inactive | Isoprot counter inactive
CCOC(=O)c1c(C)n(Cc2ccco2)c2ccc(OC)cc12	D1 mod 3.92 | D1 PAM confirm inactive | D1 ag no DA inactive | Isoprot counter inactive
